H9c2 protect: modulators protecting cardiomyocytes from myocardial damage | H9c2 cardiomyocytes, H2O2 injury protection, ATPLite, 2 h | AID 588492 | 0.63% of 360,000 active | protection from H2O2 cell death, % at 20 µM;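 active means compounds giving at least 50% protection of heart cells from peroxide-induced death in the single-dose screen, raw or plate-pattern-corrected value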;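 further: 0% = DMSO wells with peroxide and 100% = DMSO wells without peroxide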
N-glyco inh: blocks N-linked glycosylation in D54 reporter cells | D54 ERlucT glycosylation luciferase reporter, 24 h; percent of 100 nM tunicamycin response | 0.23% of 360,000 active | reporter increase, % at 12.5 µM | AID 588692;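 active means mean luciferase reporter signal, scaled so untreated is 0 and the glycosylation-blocking control 100, at or above a set limit in every replicate; inconclusive means mean reaches the limit but not every replicate does; inactive means mean below the limit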;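 further: luciferase carries N-glycosylation sites so blocking glycosylation raises the light; 0% = median of neutral control wells and 100% = median of 100 nM tunicamycin wells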
ARNT-TACC3 inh: disrupts binding between human ARNT and TACC3. Q9Y6A5. AlphaScreen His-ARNT PAS-B/GST-TACC3 binding, luminescence; TACC3 fragment carries E629A point mutation. inhibition, % at 9.99 µM. AID 623870. 0.66% of 390,000 active;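 active means mean inhibition of replicates at least 50% and at least half of replicates each reaching 50%; inconclusive means half or more replicates reach 50% but mean below 50%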;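 further: 0% = complete ARNT plus TACC3 wells and 100% = ARNT alone without TACC3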
aDG glyco act: alpha-DG glycosylation activation; Pro5-aDG cells, alpha-DG glycosylation AlphaScreen (IIH6); 0% Pro5, 100% B10-LARGE cell signal; activation, % at 10 µM; 0.22% of 360,000 active;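 active means activation of at least 8% versus controls, or a plate z-score of at least 8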;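 further: Pro5 are CHO cells carrying HIG-tagged alpha-DG that lacks glycosylation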
Vif inh: blocks HIV Vif function. HEK293T cells, Vif self-association by quenched fluorescence, imaging, 24 h. AID 602346. 0.35% of 340,000 active. inhibition, % at 7.49 µM; in the data active means inhibition above about 50%, passing the limit was not always enough; inconclusive means no clear call, values can overlap the other calls; inactive means below about 31%
An asterisk follows results filed as active; i = inactive; ? = inconclusive; · = no result given; + = active, no number. Compounds with a hit are over-represented: about 1.7% of the library has one in this group of screens.

SMILES	H9c2 protect	N-glyco inh	ARNT-TACC3 inh	aDG glyco act	Vif inh
O=C1[C@@H]2Cc3c([nH]c4ccccc34)C(c3ccc([N+](=O)[O-])cc3)N2C(=O)CN1C1CC1 (stereo not given in full)	45	43*	3	0	-6
COC(=O)C1=C(C)NC(C)=C(C(=O)OC)C1c1ccc(OC(=O)c2ccco2)cc1	6	5	4	0	19
COc1cccc(C2c3c(oc4ccccc4c3=O)C(=O)N2Cc2ccco2)c1 (stereo not given)	14	3	47*	0	5
C[C@H]1CN([C@@H](C)CO)C(=O)c2cc(NC(=O)Nc3ccccc3)ccc2O[C@H]1CN(C)Cc1ccncc1	·	·	1	·	·
CCOc1ccc(C(=O)Oc2cc(C)[nH]c(=O)c2[N+](=O)[O-])cc1	14	2	-8	0	3
Cn1nc(C(F)(F)F)c(/C=N/OC(=O)c2ccccc2)c1SCc1ccccc1Cl	-3	55*	3	0	-1
O=C([C@@H]1[C@@H](CO)[C@@H]2Cn3c(cccc3=O)[C@@H]2N1CCC(F)(F)F)N1CCCCC1	·	·	9.3*	·	·
Cc1cc(NC(=O)CSc2ccc(-c3nc4cc(C)c(C)cc4[nH]3)cn2)no1	-7	44*	-2	0	-9
O=C(N/N=C/c1ccccn1)c1cccc(S(=O)(=O)Nc2ccccc2Cl)c1	40	2	65*	0	·
O=C(N[C@@H]1CC[C@@H](CCn2cc(C3CCCCC3)nn2)O[C@H]1CO)c1cccnc1	·	·	-24	·	·
COc1cccc(C(=O)NCCCNC(=O)c2cccc(OC)c2)c1	2	-2	-3	0	-2
COc1ccc(OC)c(/C=N/NC(=O)CCc2c(C)n[nH]c2C)c1	-1	3	-9	0	-3
CCNC(=O)C[C@@H]1CC[C@@H]2[C@@H](COc3ccc(NC(=O)c4cscn4)cc3C(=O)N2C)O1	·	·	-17	·	·
C[C@@H]1CN([C@@H](C)CO)C(=O)c2cc(-c3ccc(C#N)cc3)cnc2O[C@@H]1CN(C)C(=O)CN(C)C	·	·	0	·	·
CN1CCc2c(sc(NC(=O)c3cc(Cl)sc3Cl)c2C(N)=O)C1	14	0	·	2	161*
COc1ccc(-c2nn(Cc3ccccc3)cc2C(=O)N2CCN(c3ccccn3)CC2)cc1OC	1	1	2	0	-1
C[C@@H]1CN([C@H](C)CO)C(=O)c2cc(NC(=O)C3CCCCC3)ccc2O[C@@H]1CN(C)S(C)(=O)=O	·	·	-4	·	·
O=C(Nn1cc(C(=O)Nc2ccc(F)cc2F)c2ccccc2c1=O)c1cnccn1	15	2	65*	1	-6
O=C(O)c1ccc(-c2nc(-c3cccc(C(F)(F)F)c3)cs2)cc1	0	5	-9	0	59*
COc1ccc(S(=O)(=O)Nc2ccc3c(c2)CC(=O)N([C@@H](C)CO)C[C@@H](C)[C@@H](CN(C)S(=O)(=O)c2ccc(C)cc2)O3)cc1	·	·	-10	·	·
Cc1[nH]c2ccccc2c1C(=O)CSc1nccc(=O)[nH]1	-7	0	10	0	5
CCN1/C(=C/c2sc(-c3ccccc3C)c[n+]2C)Sc2ccccc21	-26	36*	·	1	-16
O=C(NCCCN1CCOCC1)c1ccc(CS(=O)(=O)Cc2ccccc2Cl)o1	1	-1	+	0	-31
CNc1ccccc(C(=O)/C=C/c2ccccc2OC)c1=O	51*	-2	7	0	0
O=C(C[C@@H]1CC[C@@H]2[C@H](COC[C@@H](O)CN2Cc2ccccc2)O1)NCCCN1CCOCC1	·	·	-2	·	·
SMILES	H9c2 protect	N-glyco inh	ARNT-TACC3 inh	aDG glyco act	Vif inh
C[C@@H]1CN([C@@H](C)CO)C(=O)Cc2cc(NC(=O)c3ccncc3)ccc2O[C@H]1CN(C)Cc1ccc(Cl)c(Cl)c1	·	·	48*	·	·
COCCNC(=S)N/N=C/c1ccccc1C(=O)O	5	2	16	0	19
CCOc1ccc(S(=O)(=O)N2CCN(c3ccccc3)CC2)c2cccnc12	5	2	·	0	2
CCCN(C)C[C@@H]1Oc2cc(C#C[C@H](C)O)ccc2S(=O)(=O)N([C@@H](C)CO)C[C@@H]1C	·	·	23	·	·
c1ccc(CSc2ccc(-c3ccccn3)nn2)cc1	4	-9	65*	0	-1
COc1ccc(S(=O)(=O)Nc2ccc3c(c2)n(C)c(=O)n3C)cc1C	3	31*	-5	0	8
O=C(CSCC(=O)NN=Cc1ccccc1O)NN=Cc1ccccc1O	43	-5	·	0	6
COc1ccc(CN(C)C[C@@H]2Oc3c(NS(=O)(=O)c4ccc(Cl)cc4)cccc3C(=O)N([C@@H](C)CO)C[C@@H]2C)cc1	·	·	3	·	·
O=C(Nc1nc(-c2ccncc2)cs1)c1ccc(S(=O)(=O)N2CCOCC2)cc1	-2	-1	3	0	-5
O=C(NC1CCCCC1)C(c1ccc2ncccc2c1)N(Cc1ccccc1)C(=O)c1ccc2c(c1)OCCO2 (stereo not given)	53*	-2	6	0	-3
CC(=O)N1CN(CCCn2ccnc2)Cc2c1sc1c2CCCC1	6	0	18	0	27
CC(=O)N1[C@@H]2c3cccc(=O)n3C[C@H]1[C@H](CO)[C@H]2C(=O)NCC1CCCCC1	·	·	-4	·	·
Nc1cc2[nH]c(=O)c3ccccc3c2cc1[N+](=O)[O-]	81*	22	15	0	-9
CC(=NNC(N)=O)C1=C(O)C(C(C)C)NC1=O (stereo not given)	2	3	60*	0	7
COC(=O)N/N=C/c1cc(Br)ccc1O	0	2	-9	0	-3
NC(=S)NN=C1CCCCCCCCCC1	-8	-1	33*	2	-1
CCOc1ccc2c(C)c(C)c(=O)oc2c1OCC	5	2	-4	1	4
COc1cc(/C=N/NC(=O)NC23CC4CC(CC(C4)C2)C3)ccc1OCC(N)=O	62*	-5	8	0	-5
O=C(N/N=C/c1ccc(O)c(O)c1)c1ccc(CSc2cccc3cccnc23)cc1	88*	-2	23	0	30
CC[C@H](CO)Oc1cc(NCc2ccc(Cl)c(Cl)c2)c2ncn(C(C)C)c2c1	-10	-1	2	0	7
C[C@@H]1CN([C@@H](C)CO)C(=O)c2cc(C3=CCCCC3)cnc2O[C@@H]1CN(C)Cc1ccccc1	·	·	4	·	·
COc1ccc(NC(=O)N(C)C[C@@H]2Oc3ccc(NC(=O)Nc4ccc(F)cc4)cc3C(=O)N([C@H](C)CO)C[C@@H]2C)cc1	·	·	1	·	·
CCOc1ccc(OCCC(=O)N(CC(C)C)c2c(N)n(Cc3ccccc3)c(=O)[nH]c2=O)cc1	2	-1	4	0	21
O=C(N/N=C/c1c(Cl)cccc1Cl)c1cccc(F)c1	10	2	3	0	11
COc1ccc(NC(=O)c2ccco2)cc1NC(=O)c1ccco1	-3	1	-3	0	-3
C[C@@H]1CN([C@@H](C)CO)S(=O)(=O)c2ccc(C#CC(C)(C)O)cc2O[C@@H]1CN(C)Cc1ccncc1	·	·	-4	·	·
C[C@@H]1CN([C@H](C)CO)C(=O)c2cc(-c3ccc(F)cc3)cnc2O[C@@H]1CN(C)C(=O)Cc1ccccc1	·	·	-22	·	·

From PubChem BioAssay
